SMILES strings stand for the structures. Among all 76,000 compounds or so, about 1,900 (2.5%) were called active. A call without a number means that no potency is given here. About 5% were inconclusive and are not listed. The call rests on the fitted dose curve; in most records, active means well fitted inhibition curve with a large enough effect; inconclusive means small, poorly fitted or top-dose-only effect; inactive means flat fitted curve, though single readings scatter. The sample as a whole holds a higher share of actives than the screen did.
Potency means the concentration at half of the fitted maximal effect.

Sequence of Luciferin 4-monooxygenase (Photinus pyralis) (P08659 whole entry, looked up): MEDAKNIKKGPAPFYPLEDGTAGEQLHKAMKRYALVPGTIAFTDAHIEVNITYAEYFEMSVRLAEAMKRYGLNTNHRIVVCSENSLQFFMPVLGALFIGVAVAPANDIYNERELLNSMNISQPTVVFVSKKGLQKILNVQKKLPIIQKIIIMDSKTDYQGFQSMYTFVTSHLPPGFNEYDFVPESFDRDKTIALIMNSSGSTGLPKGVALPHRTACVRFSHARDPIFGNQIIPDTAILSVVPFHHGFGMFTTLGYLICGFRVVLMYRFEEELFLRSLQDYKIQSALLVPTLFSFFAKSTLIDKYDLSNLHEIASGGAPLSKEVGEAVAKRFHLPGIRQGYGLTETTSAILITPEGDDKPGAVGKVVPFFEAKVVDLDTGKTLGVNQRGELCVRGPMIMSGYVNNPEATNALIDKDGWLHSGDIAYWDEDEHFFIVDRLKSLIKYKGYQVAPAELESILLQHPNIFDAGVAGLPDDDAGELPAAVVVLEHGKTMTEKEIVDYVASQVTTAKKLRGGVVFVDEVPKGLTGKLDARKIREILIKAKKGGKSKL

The test deals with Luciferin 4-monooxygenase (Photinus pyralis) (UniProt P08659). The test is described as follows: Firefly luciferase inhibition profiling of diverse chemical library using quantitative high-throughput screening. Further: nearly all actives have a fitted effect of over 65% in size. The settings on record: purified P. pyralis luciferase, luminescence, biochemical; series mostly up to 115 µM. The gist of the method:
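Inhibitors were tested against purified firefly luciferase in a biochemical, low-substrate format (both substrates at 10uM) and luminescence measured with a CCD imager.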
With `O=C(CC1CCCC1)N1CCC(c2nc(C3CCOCC3)no2)CC1`, the Potency result was “inactive”.
For the molecule `Cc1cn2nc(C(=O)N3CCC(NC(=O)c4ccc(C#N)cc4)CC3)cc2c(=O)[nH]1`, the Potency result is “inactive”.
The same measure for `Cn1cccc1C(=O)NC1CCN(c2cc(-c3ccccc3)[nH]n2)CC1`: “inactive”; for `CC1(c2noc(C3CCOCC3)n2)CCN(Cc2ccc(OCC(N)=O)cc2)CC1`: “inactive”.
In the case of `O=C(Cc1cccc(Cl)c1)N1CCC([C@@H]2CNC[C@H]2CO)CC1` it was “inactive”; in that of `CCN1c2cc(C(=O)NCc3ccc(OC)cc3OC)ccc2C(=O)N2CCCCCC21` (centres undefined), “inactive”.
In the case of `COc1cccc(-c2cc(C(=O)NCc3cc(C)on3)c3c(c2)N(C)CCO3)c1OC` it was “inactive”; in that of `O=C(CCc1ccccc1)NCCn1cccc1-c1nc(-c2ccc3c(c2)OCO3)no1`, 50.1 µM (active).
For `COc1ccc2[nH]c(C(=O)N[C@@H]3CN(S(C)(=O)=O)C[C@H]3CN(C)C)cc2c1`, the Potency entry was “inactive”.
Consider `CCN1CCN(C(=O)C23CCCC=C2N(C2CCCC2)C(=O)CC3)CC1` (centres undefined), for which the Potency is 39.8 µM (active).
With `COc1ccc(F)cc1-c1ncc2c(n1)OCCN(CC1CC1)C2=O`, the Potency result was “inactive”.
The same measure for `Cc1ccc(C(=O)NC2CCN(c3cc(-c4cccs4)[nH]n3)C2)cc1` (centres undefined): “inactive”.
With `O=C([C@H]1C[C@H](Oc2cccnc2)CN1C(=O)CCCc1ccccc1)N1CCOCC1`, the Potency result was “inactive”.
In the case of `COc1ccc(CN2CCC3(COc4ccccc4C(=O)N3)C2)cc1` (centres undefined) it was “inactive”.
The same measure for `COc1ccccc1N1CCN(C(=O)Cn2c(N3CCc4ccccc4C3)nc(C)cc2=O)CC1`: “inactive”; for `CCN1C(=O)CCN(C(=O)CCc2ccc(OC)cc2)CC12CCOCC2`: “inactive”; for `O=C(NC1CCCN(c2cc(-c3ccc(Cl)cc3)[nH]n2)C1)c1ccncc1` (centres undefined): 12.6 µM (active).
`O=C(C[C@@H]1CCNC[C@@H]1Cc1cc(CSc2ccccc2)on1)NCc1ccc2c(c1)OCO2`: the Potency entry is “inactive”.
In the case of `Cc1cccc(NC(=O)C2CC(=O)N(c3n[nH]c4ccccc34)C2)n1` (centres undefined) it was “inactive”; in that of `COc1ccccc1-c1cn(C)c(=O)n2cc(COc3ccc(C(=O)O)cc3)nc12`, “inactive”.
For the molecule `CC(=O)N1CCc2ccc(C(=O)N3CCCCCC3)cc21`, the Potency entry is “inactive”.
The same measure for `COc1ccc(C2Cn3nnc(C(=O)N4CCN(C(=O)c5cccc(Cl)c5)CC4)c3CO2)cc1` (centres undefined): “inactive”; for `CCOc1cccc(CNC(=O)c2cc3n(n2)CC(c2ccc(Cl)cc2)OC3)c1` (centres undefined): “inactive”.
As for `Cc1cc(NC(=O)c2ccc3c(c2)N(C)C2CCCCCN2C3=O)ccc1F` (centres undefined), the Potency is 17.8 µM (active).
As for `CCOc1ccc(C(=O)N2CCCN(C(=O)C3CC3)c3ccccc32)cc1`, the Potency entry was “inactive”.
The same measure for `Cc1ccc(C2Cn3nnc(C(=O)N4CCC(C(=O)NCCc5ccccc5)CC4)c3CO2)cc1` (centres undefined): 12.6 µM (active).
For `CC(C)CNC(=O)N1CCCC(c2noc(COc3ccccc3F)n2)C1` (centres undefined), the Potency result was “inactive”.
With `C=CCC1(OC)CCN(C(=O)c2cnn3cc(CN(CC)CC)cnc23)CC1`, the Potency entry was “inactive”.
The same measure for `CN(C)c1cccc(-c2ncc3c(n2)OCCN(Cc2ccc(F)cc2F)C3=O)c1`: “inactive”; for `O=C([C@@H]1C[C@H](F)CN1C(=O)c1ccccc1OC(F)(F)F)N1CCCCC1`: “inactive”.
For `CCC(CC)C(=O)N1CCC(N2CCCC(C(=O)NCc3ccccc3)C2)CC1` (centres undefined), the Potency result is “inactive”.
For the molecule `CCn1cnnc1CC1CCN(C(=O)C2CCN(Cc3nc(-c4cccc(C)c4)oc3C)CC2)CC1`, the Potency result is “inactive”.
In the case of `CC1=C[C@@H](CN2CCOCC2)[C@H](C(C)C)C[C@H]1Cc1nnc(-c2ccc([N+](=O)[O-])cc2)o1` it was “inactive”.
In the case of `CNC(=O)[C@@H]1CN(C(=O)Cc2c[nH]c3ccccc23)C[C@H]1COC` it was “inactive”; in that of `Cc1cc(C)cc(C(=O)Nc2ccc3c(N4CCCC4)ncnc3c2)c1`, “inactive”.
In the case of `Cc1ccc(CNC(=O)c2ccc3c(c2)N(C)C2CCCCN2C3=O)cc1C` (centres undefined) it was “inactive”.
`Cc1ccc(S(=O)(=O)N2CCC(CCC(=O)NCc3ccccc3)CC2)cc1`: the Potency result was “inactive”.
The same measure for `Fc1ccc(Nc2nc(-c3ccccc3F)no2)cc1`: 2.82 µM (active); for `Cc1ccc(S(=O)(=O)Nc2ccc(C)n(CC(=O)NCc3cccc(F)c3)c2=O)cc1`: “inactive”.
In the case of `COc1cccc(CC(=O)N2CCCn3nc(C)c(-c4ccccc4OCc4ccccc4)c32)c1` it was “inactive”; in that of `COc1ccnc(CN2CCN(C)C3(CCC(=O)N(C)CC3)C2)c1OC` (centres undefined), “inactive”; in that of `CN1c2cc(C(=O)Nc3ccccc3)ccc2C(=O)N2CCCCCC21` (centres undefined), 6.31 µM (active).
Take `CC(=O)N(C1CC1)C1CCOC2(CCN(C(=O)CCc3ccccc3)CC2)C1` (centres undefined): the Potency entry was “inactive”.
Turning to `COc1ccc(CC(=O)NC2CCCc3c2[nH]c2ccccc32)cc1` (centres undefined), the Potency entry is “inactive”.
The same measure for `CCN1CCN(c2ccc(C(=O)NCCCn3ccnc3C(C)C)cn2)CC1`: “inactive”; for `Cc1cccc(-c2cccc(NC(=O)C3CCCN(C(=O)CC(F)(F)F)C3)c2)c1` (centres undefined): 11.2 µM (active); for `CN(Cc1ccccc1)C(=O)C[C@@H]1CCNC[C@@H]1Cc1cc(-c2ccc(C(C)(C)C)cc2)on1`: “inactive”.
Turning to `CC(C)CCN1C(=O)CC[C@]2(C(=O)N3CCN(C)CC3)CCCC[C@@H]12`, the Potency entry is “inactive”.
For `CC(=O)Nc1ccc(CN2CCCC3(CC(c4cccc(C(F)(F)F)c4)=NO3)C2)cc1` (centres undefined), the Potency result is “inactive”.
`O=C(NC1CCCN(c2cc(-c3ccc(Cl)cc3)[nH]n2)C1)c1ccccc1F` (centres undefined): the Potency result was “inactive”.
Turning to `O=C(NC1CCN(Cc2ccc(F)c(F)c2)CC1)c1ccc2nccn2c1`, the Potency result is “inactive”.
The same measure for `Cc1ccc(-c2cn3c(n2)CO[C@@H](CNS(=O)(=O)c2cccs2)C3)cc1`: “inactive”.
Consider `COCCc1noc(-c2ccc(NC(C)c3ncccc3C)nc2)n1` (centres undefined), for which the Potency is 31.6 µM (active).
For the molecule `CC(=O)N1CCc2[nH]cnc2C12CCN(C(=O)C(C)Oc1ccccc1)CC2` (centres undefined), the Potency entry is “inactive”.
In the case of `Cc1ocnc1C(=O)N1CCc2nc(N)nc(N3CC[C@H](O)C3)c2CC1`, the Potency entry was “inactive”.
The same measure for `COc1ccc(-c2ncc3c(n2)OCCN(CC2CC2)C3=O)cc1`: 1.26 µM (active); for `Cc1ccc2cc(CN3CCN(CC(N)=O)CC3)c(-c3cccs3)nc2c1`: 12.6 µM (active); for `COc1ccccc1C1CCN(Cc2cn(-c3ccccc3)nn2)CC1`: “inactive”.
Consider `CC(C)CCN1C(=O)CC[C@]2(C(=O)N3CCN(CC(C)C)CC3)CCCC[C@@H]12`, for which the Potency result was “inactive”.
With `CNC(=O)[C@@H]1CN(C(=O)c2n[nH]c3ccccc23)C[C@H]1c1n[nH]c(C)n1`, the Potency result was “inactive”.
In the case of `O=C(Nc1ccc(Cl)cc1)c1nc2c(o1)CCN(Cc1ccsc1)CC2` it was 17.8 µM (active); in that of `O=[S+]([O-])(Nc1ccccc1)c1ccc2c(c1)OCCN(CC1CC1)C2`, “inactive”.
In the case of `CN(Cc1ccccc1F)Cc1ccccc1F` it was “inactive”; in that of `COCC1CN(C(=O)c2cc(C)n(C)n2)CC12CCNCC2` (centres undefined), “inactive”; in that of `CN(c1ccccc1)c1cc(=O)c2ccnc(-c3ccc(CO)cc3)c2o1`, “inactive”.
Consider `O=C(NCc1ccnc2[nH]ccc12)c1ccccn1`, for which the Potency was 28.2 µM (active).
Consider `CCn1cnnc1CC1CCN(C(=O)c2cc(-c3ccc(F)cc3)nc3ccccc23)CC1`, for which the Potency was 14.1 µM (active).
The same measure for `CCC1(N2CCN(C(=O)c3ccc(N(C)C)cc3)CC2)CCN(S(C)(=O)=O)C1` (centres undefined): “inactive”; for `CCN1c2cc(C(=O)NC3CCN(Cc4ccccc4)CC3)ccc2C(=O)N2CCCCC21` (centres undefined): “inactive”; for `O=C1c2cnc(-c3ccc(Cl)cc3)nc2OCCN1Cc1ccccc1`: “inactive”.
In the case of `COCc1noc(-c2ccc(NCCN3CCNC3=O)nc2)n1` it was “inactive”.
In the case of `O=C(NCc1ccc(F)c(Cl)c1)C1CCN(C(=O)c2ncn3c2COC(c2ccccc2)C3)CC1` (centres undefined) it was 11.2 µM (active).
As to `CN1CCCN(c2ccc(C(=O)N3CCC(N4CCOCC4)CC3)cn2)CC1`, the Potency entry is “inactive”.
Turning to `CC(=O)N1CCC(Cc2ccc(C(=O)NC3CC3)cc2)CC1`, the Potency result is “inactive”.
On to `CCOc1ccc(C(=O)N2CCC(Cc3nc(C(C)C)no3)CC2)cc1`, for which the Potency entry was “inactive”.
In the case of `CCOc1cccc(CNC(=O)c2ccc3c(c2)N(S(C)(=O)=O)CC3)c1` it was “inactive”.
In the case of `O=C(Nc1ccccc1)c1nc2c(o1)CCN(Cc1cccc(Cl)c1)CC2` it was 1.58 µM (active); in that of `O=C(NCC1CC1)c1nc2c(o1)CCN(CCc1ccccc1)CC2`, “inactive”.
As for `CCCNC(=O)N(C1CCOCC1)C1CCN(C(=O)c2ccncc2)CC1`, the Potency result was “inactive”.
In the case of `O=C(Cn1nc(-c2ccccc2)n(-c2ccccc2)c1=O)N1C[C@@H]2C[C@H]1CN2` it was “inactive”; in that of `COc1ccccc1CN1CCN(C(=O)CCC[C@H]2NC[C@@H]3C[C@H]2CN(Cc2ccccc2)C3)CC1`, “inactive”.
In the case of `Oc1ccc(-c2ccc(-c3nc(CCc4ccccc4)no3)cn2)cc1`, the Potency result was “inactive”.
Take `CN(C)C[C@@H]1CN(C)C[C@H]1NC(=O)c1ccnnc1`: the Potency result is “inactive”.
As for `O=C(Nc1ccc(Cl)cc1)C1CCN(C(=O)c2ncn3c2COC(c2ccc(F)cc2)C3)CC1` (centres undefined), the Potency is 22.4 µM (active).
On to `O=C(CC1CCCC1)N1CCOc2ccc(CN3CCc4ccccc4C3)cc2C1`, for which the Potency result is “inactive”.
Consider `Cc1c(-c2ccc(F)cc2)[nH]c2ccc(CNC(=O)c3ccc(CO)o3)cc12`, for which the Potency result is “inactive”.
The same measure for `CCCN1C(=O)Cc2cc(C(=O)NC3CC3)ccc21`: “inactive”; for `O=C(NC1CCCN(c2cc(-c3ccc(F)cc3)[nH]n2)C1)c1ccc(Br)cc1` (centres undefined): “inactive”; for `O=C(Nc1ccc([C@@H](O)[C@H]2COCC(=O)N2Cc2ccccc2F)cc1)c1ccccc1`: “inactive”.
In the case of `O=C(Nc1cccc(Br)c1)C1CC(=O)N(c2n[nH]c3cccc(F)c23)C1` (centres undefined), the Potency entry was “inactive”.
The same measure for `CCN(CC)CC[C@H]1CN(C(=O)c2ccc(N(C)C)cc2)CC[C@H]1CC(=O)O`: “inactive”.
Consider `CSCCNC(=O)c1coc(CN2CCN(C/C=C/c3ccccc3)CC2)n1`, for which the Potency result is “inactive”.
In the case of `COc1ccc(F)cc1CN1CCCC(CO)(CC2CC2)C1` (centres undefined) it was “inactive”; in that of `COc1cc(F)ccc1-c1ccc(COc2ccc3c(cnn3CCC(=O)O)c2)cc1`, 44.7 µM (active).

The values are drawn from PubChem BioAssay AID1347043 (National Center for Advancing Translational Sciences (NCATS), 2019).
